Experimental data as given in PubChem BioAssay AID1345083 (National Center for Advancing Translational Sciences (NCATS), 2018).
The campaign covered roughly 94,000 compounds. About 6,200 (6.6%) were called active. Inconclusive results (about 31%) are left out. The call rests on the fitted dose curve; in most records, active means well fitted inhibition curve with a large enough effect; inconclusive means small, poorly fitted or top-dose-only effect; inactive means flat fitted curve, though single readings scatter. Shown is part of a subset that was picked to be rich in actives.

Test: Cytotoxic Profiling in HEK 293 Cell Line of Diverse Libraries Using Quantitative High-Throughput Screening; further: nearly all actives have a fitted effect of over 60% in size
Details: HEK 293 viability, ATP luminescence (CellTiter-Glo), 48-72 h; series mostly up to 115 µM; activity change, negative = cytotoxicity: at the top concentration
Outline: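 250 HEK 293 cells/well; compound by pintool; incubated 48 or 72 hr at 37 degree Celsius; CellTiter-Glo added, 10 min RT, luminescence imaged.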
On the % scale 0 is the no-effect control and ±100 the full control effect; potency means the concentration at half of the fitted maximal effect.

Structure (SMILES) | activity change, negative = cytotoxicity | outcome | Potency
CN1CCC(N2CCC[C@H]2c2nc(-c3ccc(OC4CCCCC4)nc3)no2)CC1 |  |  | 28.2 µM (active)
COCCC1(NS(C)(=O)=O)CCN(C(=O)c2ccc(C#N)cc2)CC1 | 1.21% (inactive) |  | 
Cc1occc1C(=O)N[C@@H]1CN(Cc2cccnc2)C[C@H]1CN(C)C | -0.747% (inactive) |  | 
O=C(C1CCN([S+](=O)([O-])c2cccc(C(F)(F)F)c2)CC1)N1CCC(N2CCCC2=O)CC1 | -5.24% (inactive) |  | 
Cc1ccc(C)c2c(=O)cc(CN3CCN(CCn4cncn4)CC3)[nH]c12 | -24% (inactive) |  | 
O=C(c1ccc(N2CC3CC(C2)[C@H]2CCCC(=O)N2C3)nc1)N1CCCCC1 (stereo partly drawn) | -4.66% (inactive) |  | 
CC1(C)[C@H](Cc2cc(CCO)on2)C[C@@H]1NCC1CC1 | -3.06% [at 230 µM] (inactive) |  | 
Cc1noc(C)c1-c1cc(-c2cncnc2)cn2cncc12 | -2.72% [at 230 µM] (inactive) |  | 
COc1ccccc1-c1cccc(CN2CCCC(C(=O)NCC3CC3)C2)c1 (stereo not drawn) |  |  | 39.8 µM (active)
Nc1nc(C2CC(NC(=O)CCc3nc4ccc(F)cc4[nH]3)C2)cc(=O)[nH]1 (stereo not drawn) | -11.3% (inactive) |  | 
CCNC(=O)c1noc(-c2ccc[nH]c2=O)n1 | 10.7% (inactive) |  | 
CCCCCC(=O)N1CC[C@H]2COC(=O)N2c2cc(F)ccc2C1 | -1.72% [at 172 µM] (inactive) |  | 
COC(=O)[C@@H]1Cc2c([nH]c3ccccc23)[C@H]2C[C@H](NCCNC(C)=O)C[C@@H](c3ccc(C)cc3)N21 |  |  | 25.1 µM (active)
CN(C)C[C@@H]1CN(C)C[C@H]1NC(=O)c1ccnnc1 |  | inactive | 
CCC(CC)C(=O)N1CCC(N2CCCC(C(=O)NCc3ccccc3)C2)CC1 (stereo not drawn) | -6.43% (inactive) |  | 
Cc1ccccc1CN1CCCn2nc(C)c(-c3cccnc3N3CCOCC3)c21 |  |  | 70.8 µM (active)
Cc1cnc(C(=O)N2CC[C@H](CO)[C@H](N(C)C)C2)cn1 | -7.91% (inactive) |  | 
CCCn1cnc2c1CN(S(=O)(=O)c1ccc(C#N)cc1)[C@H](C(=O)OC)C2 | 3.28% [at 172 µM] (inactive) |  | 
O=C(c1ccccc1F)N1CCC(c2nn(-c3ccc(F)cc3)c(=O)[nH]2)CC1 | -24.9% (inactive) |  | 
COCc1cc(=O)n(CC(=O)Nc2ccc(C)cc2)c(N2CCOCC2)n1 | 7.31% (inactive) |  | 
COc1ccccc1-c1cnc(Nc2ccncc2)c2c1CCO2 |  |  | 63.1 µM (active)
O=C(Nc1ccc([C@H]2OCC(=O)N(C3CCOCC3)[C@@H]2CO)cc1)c1ccc(F)c(Cl)c1 |  | inactive | 
Cc1cccc(Cl)c1NC(=O)Cn1c(C)cc2nc3n(c(=O)c21)CCCCC3 | -4.66% (inactive) |  | 
O=C1CC(c2ccccc2)N(C(=O)C2CC2)CCCN(C(=O)Cc2cccc(F)c2)CCN1 (stereo not drawn) | 2.27% (inactive) |  | 
CCC1CN(C(=O)c2ccc(C#CC(C)(C)O)o2)CCN1C(C)C (stereo not drawn) | -18.1% (inactive) |  | 
Cn1ncc2c(C(=O)NCC#N)cc(-c3cccc(C(F)(F)F)c3)nc21 |  | inactive | 

Structure (SMILES) | activity change, negative = cytotoxicity | outcome | Potency
COc1ccc(Nc2ccc3c(n2)CN(Cc2ccccc2C)C(=O)CO3)cn1 |  |  | 100 µM (active)
O=[N+]([O-])c1cccc(-c2noc([C@@H]3C[C@@H](O)CN3Cc3cccnc3)n2)c1 | -20% [at 172 µM] (inactive) |  | 
COCC(=O)N(C1CCOCC1)C1CCN(S(=O)(=O)c2ccc(F)c(F)c2)CC1 | -11% (inactive) |  | 
CC(=O)N1CCC(C(=O)NCC2CCN(c3cc(-c4ccc(C)cc4)[nH]n3)CC2)CC1 | -16.8% (inactive) |  | 
O=C(CCn1cccn1)N[C@@H]1CN(Cc2ccccc2)C[C@H]1CO | -10.6% (inactive) |  | 
O=C(NCc1cccnc1)C1CCCN(c2cnn(Cc3ccccc3)c(=O)c2)C1 (stereo not drawn) | -21.1% (inactive) |  | 
O=C1CN(C(=O)c2ccc(-n3cccn3)cc2)CC(OCc2ccccc2)CN1Cc1cccnc1 (stereo not drawn) | 0.591% (inactive) |  | 
COCCc1noc(CC2CCOC3(CCN(C(=O)Nc4ccc5c(c4)OCCO5)CC3)C2)n1 (stereo not drawn) | -16.7% (inactive) |  | 
N[C@@H]1CCN(Cc2cccc(Oc3ccc(F)cc3)c2)C[C@H]1O |  |  | 79.4 µM (active)
O=C(Nc1ccc(F)cc1)c1ccc2nc(-c3cccnc3)oc2c1 | -10.8% [at 172 µM] (inactive) |  | 
COCCNC(=O)[C@H]1C[C@H](Oc2cccnc2)CN1C(=O)NC1CCCCC1 | -13.6% (inactive) |  | 
CC(C)Cc1ccc(CN2CCC3(CC2)Cc2ccccc2CNC3=O)cc1 |  |  | 22.4 µM (active)
CO[C@H]1CN(C(C)C)[C@H]1C1CCN(C(=O)NCCc2ccccc2)CC1 |  | inactive | 
COC[C@H]1C[C@@H](NC(=O)c2cc(C)oc2C(F)(F)F)[C@H](O)[C@@H]1O | -0.359% [at 172 µM] (inactive) |  | 
CCOC(=O)C1=C(C)NC(=O)NC1c1ccccc1 (stereo not drawn) | -2.03% (inactive) |  | 
O=C(Nc1ccccc1)O[C@@H]1CO[C@H]2[C@@H]1OC[C@@H]2NS(=O)(=O)c1cccc2cccnc12 | -18.1% (inactive) |  | 
O=C(NC[C@H]1O[C@@H](CO)[C@@H](O)[C@H]1N1CCOCC1)c1ccco1 | -4.16% [at 172 µM] (inactive) |  | 
O=C(O)CN1CCNc2nc(CNc3ccc(F)cc3)n(Cc3ccccc3)c2C1=O |  | inactive | 
COc1ccc(CN2C[C@H]3CN(Cc4ccc(NC(C)=O)cc4)CCN3C2=O)cc1 |  |  | 89.1 µM (active)
CCc1cccc(NC(=O)C2(C)CCCCC(=O)N2)c1 (stereo not drawn) | -14% (inactive) |  | 
Cc1cccc(NC(=O)N2CC(Oc3ccc(-c4nc(C)no4)cc3)C2)c1 | -12.5% (inactive) |  | 
O=C(O)c1cccc(-c2ccccn2)c1 |  | inactive | 
O=C(NCC1CCN(c2cc(-c3ccc(Cl)cc3)[nH]n2)CC1)c1ccc(=O)[nH]c1 | -5.24% (inactive) |  | 
COc1cccc(Nc2n[nH]c(C(O)c3cccc(C(F)(F)F)c3)n2)c1 (stereo not drawn) |  |  | 79.4 µM (active)
NC(=O)c1ccc(OC2CCN(C(=O)c3ccc(F)cc3)CC2)nc1 | -29.6% (inactive) |  | 
CCn1cc(C(=O)N2C[C@@H](COCC3CC3)[C@H](c3ccccn3)C2)cn1 | -23.9% (inactive) |  | 

Structure (SMILES) | activity change, negative = cytotoxicity | outcome | Potency
NC(=O)c1cccnc1OC1CCN(Cc2cccnc2)CC1 | -1.27% (inactive) |  | 
O=C(c1ccc(Cl)cc1)N1CCN(CCn2nc3n(c2=O)CCCC3)CC1 | -9.57% (inactive) |  | 
COc1ccc(-c2cc(N3CCCC(NC(=O)c4ccsc4)C3)n[nH]2)cc1 (stereo not drawn) |  |  | 35.5 µM (active)
COCCC1(CO)CCCN(C(=O)Cn2cc(C)c(=O)[nH]c2=O)C1 (stereo not drawn) | 3.68% (inactive) |  | 
COc1ccc(CCC(=O)N2CCCC(c3nc(-c4cccnc4)no3)CCNC(=O)CC2)cc1 (stereo not drawn) | -15.1% (inactive) |  | 
O=C(NC1CCCCC1)N1CCCCCC1c1nc(-c2cccnc2)no1 (stereo not drawn) | -16.5% (inactive) |  | 
COc1ccc(CNC[C@H]2O[C@H](Cc3cc(-c4ccc(OC)cc4)on3)CC[C@@H]2O)cc1 |  |  | 35.5 µM (active)
O=C(NCCc1ccccc1)c1ccc2oc(-c3cccnc3)nc2c1 | -15.5% (inactive) |  | 
CO[C@H]1C(=O)N(C2CCN(S(=O)(=O)c3c(C)nn(C)c3C)CC2)[C@H]1c1ccncc1 | -4.47% (inactive) |  | 
COc1ccccc1C(=O)N1CCC(n2cnnc2C2CC2)CC1 | -2.05% (inactive) |  | 
O=C(O)c1ccc2c(c1)CC(=O)N2Cc1cccc(F)c1 | 4.64% (inactive) |  | 
COc1cccc(NC(=O)c2cnc3n[nH]c(-c4ccc(OC)cc4C)c3n2)c1 |  |  | 100 µM (active)
Cc1ccc(N2Cc3c(NC4CCCCC4)ncnc3N(C)CC2=O)cc1 | -23.9% (inactive) |  | 
O=C(NCc1ccco1)C1CCCN(c2cnn(Cc3ccccc3)c(=O)c2)C1 (stereo not drawn) | -10.3% (inactive) |  | 
O=C(N1CCN(c2cc(-c3ccc(Cl)cc3)[nH]n2)CC1)C1(c2ccccc2)CC1 |  |  | 44.7 µM (active)
Cn1ncc2c(C(=O)NCc3ccc(C(F)(F)F)cc3)cc(C3C=C(C(F)(F)F)C=CC3)nc21 (stereo not drawn) |  | inactive | 
O=C(NC1CCCc2c1[nH]c1ccc(F)cc21)c1ccccn1 (stereo not drawn) | -59% (inactive) |  | 
COc1ccc(-c2ccc(C(=O)NCc3ccccc3Cl)cc2)nn1 | -9.88% [at 172 µM] (inactive) |  | 
CCn1ccc(C(=O)NC2CCCN(c3cc(-c4ccc(F)cc4)[nH]n3)C2)n1 (stereo not drawn) | -22.3% (inactive) |  | 
CC(=O)N1CCCN(C(=O)C2CCCCN2Cc2ccc(-c3ccsc3)cc2)CC1 (stereo not drawn) |  | inactive | 
CCC(C)N1CCN(C(=O)CCc2ccc3c(c2)CN(C(=O)NC(C)C)CCO3)CC1 (stereo not drawn) | -4.09% (inactive) |  | 
CN(C)C[C@@H]1CN(Cc2ccccn2)C[C@H]1NC(=O)c1cc(Cl)ccc1F |  |  | 44.7 µM (active)
COc1ccc(-c2nnc3n2CCN([S+](C)(=O)[O-])C3)cc1 | -14.1% [at 172 µM] (inactive) |  | 
O=C(c1ccc2nccn2c1)N1CCOCC1 |  | inactive | 
COc1ccc(C(=O)N2CCc3nc(C4CC4)nc(-c4ccc(Cl)cc4)c3C2)cc1 | -23.7% (inactive) |  | 
O=C1[C@@H]2C[C@@H](CN2Cc2ccc3ccccc3n2)Oc2ccccc2N1Cc1ccccc1 |  |  | 44.7 µM (active)

Structure (SMILES) | activity change, negative = cytotoxicity | outcome | Potency
N#Cc1ccc(-c2nc(C(=O)NC3CCCCCC3)no2)cc1 | 5.1% (inactive) |  | 
COCCN1CCC2(CCC1=O)CCN(C(=O)c1sc(C)nc1C)CC2 | 0.502% (inactive) |  | 
COc1ccc2nc(C[C@@H]3C[C@@H](C(C)C)[C@H](CNC(=O)CC(C)(C)CC(=O)O)C=C3C)[nH]c2c1 | -19.4% (inactive) |  | 
CCOc1ccccc1CN1CCC2(CCN(C(=O)c3cccc(Cl)c3)CC2)Oc2ccccc21 | -12.9% (inactive) |  | 
CC(=O)N1CCC(NC[C@H]2O[C@H](Cc3cc(-c4cccc(O)c4)on3)CC[C@@H]2O)CC1 | -11.3% [at 172 µM] (inactive) |  | 
O=C(CCC1CCCC1)N1CCC2(CC1)CC(O)CCO2 (stereo not drawn) | 2.16% (inactive) |  | 
COc1ccccc1-c1onc(C)c1C(=O)NCc1ccc(Cl)cc1 | -27.2% (inactive) |  | 
CCN(CC)CC(=O)N1CCC(Oc2ccccc2C)(C(=O)O)CC1 | -17.2% (inactive) |  | 
Cc1noc(C)c1S(=O)(=O)N1CCCC(c2nn[nH]n2)C1 (stereo not drawn) |  | inactive | 
COc1ccc(-c2[nH]nc3ncc(-c4cn[nH]c4)nc23)cc1F | -65.2% [at 172 µM] (inactive) |  | 
O=C([C@@H]1C[C@H](F)CN1S(=O)(=O)c1ccc(Cl)cc1)N1CCCCC1 | 2.25% (inactive) |  | 
COc1ccc(-c2ccnc(-c3nnc(C)n3C3CCN(C)CC3)c2)cc1OC |  | inactive [at 172 µM] | 
Cc1ccc(C(=O)N2CCCC(C(=O)NCc3ccccc3)CCNC(=O)CC2)s1 (stereo not drawn) | -11.4% (inactive) |  | 
O=C1CCN(Cc2ccc3c(c2)CCO3)CCOCCN1 | 4.17% (inactive) |  | 
Cn1ncc2c(C(=O)NC3CCCCC3)cc(-c3cccnc3)nc21 | -18.9% [at 172 µM] (inactive) |  | 
Cc1cc(S(=O)(=O)N2CCC(n3cnnc3C(C)C)CC2)ccc1F | -7.71% (inactive) |  | 
Cc1ccc([S+](=O)([O-])N2CCC3(CC2)CC(=O)N(c2ccccc2)c2ccccc2O3)cc1 |  |  | 25.1 µM (active)
O=C(CC1Cc2ccccc2C1)N1CCN(CCO)CC(O)C1 (stereo not drawn) | -1.63% (inactive) |  | 
COc1cc(CNCc2ccc(C)c(F)c2F)ccc1OCC(O)CN1CCC(O)CC1 (stereo not drawn) |  |  | 17.8 µM (active)
O=[S+]([O-])(Nc1cccnc1)c1ccc2c(c1)OCCN(Cc1cscn1)C2 | -16.3% [at 172 µM] (inactive) |  | 
O=[S+]([O-])(c1ccccc1)N1CCCC2(CC(c3ccccn3)=NO2)C1 (stereo not drawn) | -4.29% (inactive) |  | 
CN(C)CC(=O)N1CC[C@H]2COC(=O)N2c2ccccc2C1 |  | inactive | 
COc1ccc2[nH]c3c(c2c1)CCNC31CCN(C(=O)Cn2ccnc2)CC1 | -3.22% (inactive) |  | 
COCCNC(=O)c1ccc(CC2CCNCC2)cc1 | -45.9% (inactive) |  | 
CCCN(CC1CCOC1)S(=O)(=O)c1ccc(C(F)(F)F)cc1 (stereo not drawn) | -23.3% (inactive) |  | 
